# Calls of active or inactive are those of the source. How the source made its calls: active means hit-call score of the fitted dose curve at least 0.9, where 1 is the maximum; inactive means score below 0.9.
# Test: CEETOX_H295R_CORTIC: CeeTox H295R High-throughput Steroidogenesis Assay for Corticosterone (CORTIC) (AID 2283437);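 further: corticosterone secreted into medium quantified by mass spectrometry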
# Details: actives raise or lower the signal
# Protocol: CEETOX_H295R is a cell-based, multiplexed-readout assay that uses H295R, a human adrenal gland cell line, with measurements taken at 48 hours after chemical dosing in a 96-well plate.CEETOX_H295R_CORTIC is one of 23 assay component(s) measured or calculated from the CEETOX_H295R assay. It is designed to make measurements of hormone induction, a form of inducible reporter, as detected with absorbance signals by HPLC-MS-MS technology.Data from the assay component CEETOX_H295R_CORTIC was analyzed into 1 assay endpoint. This assay endpoint, CEETOX_H295R_CORTIC, was analyzed with bidirectional fitting relative to DMSO as the negative control and baseline of activity. Using a type of inducible reporter, gain or loss-of-signal activity using HPLC-MS-MS was used to understand synthesis of Corticosterone in H295R cell line at 48hr of chemical exposure. To generalize the intended target to other relatable targets, this assay endpoint is annotated to the steroid hormone intended target family, where the subfamily is glucocorticoids.
# Cell culture and media preparation procedures were conducted in accordance with OECD Test No. 456 guidelines, with minor modifications. H295R cells (ATCC CRL-2128) were expanded for 5 passages and frozen in batches in liquid nitrogen. Prior to the steroidogenesis assay, H295R cells were thawed and passed at least 4 times. The maximum passage was 10. Cells were maintained in a 1:1 mixture of DMEM/F12 supplemented with 5ml/L ITS+ Premix (BD Bioscience) and 12.5 ml/L Nu-Serum (BD Bioscience). After seeding cells into 96-well plates at 50-60% confluency, cells were allowed to adhere overnight. Prior to chemical testing, culture medium was replaced with 175 uL medium containing 10 uM forskolin to stimulate steroidogenesis for 48 hours. Following prestimulation, forskolin medium was replaced with medium containing test chemical solubilized in DMSO (ensuring a final concentration of 0.1% DMSO). Test chemicals were incubated for 48 hours, then the medium was removed and split into 2 vials containing approximately 75uL each, and stored at -80 C prior to hormone analysis. For steroid quantification, media samples were shipped to OpAns, LLC (Durham, NC) on dry ice, and samples were thawed to room temperature prior to liquid-liquid extraction. Steroid hormones were extracted from media samples using methyl tertbutyl ether (MTBE). An extra derivatization with dansyl chloride was included for estrogen (estrone and estradiol) detection only. Steroid hormones were separated by HPLC, eluted using a reverse phase C18 gradient with electrospray positive ionization, followed by quantification by tandem mass spectrometry (MS/MS). Data were acquired on a MassHunter Workstation Acquisition version B03.01 (Agilent Technologies, Inc.) and processed using MassHunter Quantitative Analysis for QQQ. Accuracy was determined for each hormone analyte from 3 standards to determine upper and lower limits of quantification (ULOQ and LLOQ, respectively) using a 7-point standard curve. Precision and accuracy of the extraction and quantification methods were calculated as the percent relative standard deviation (%RSD) of the spiked standards and percent spiked standard recovered, respectively. […] Test medium was removed following chemical exposure, and cell viability was evaluated in the same wells by MTT. MTT procedures were as follows: after removal of test medium, 500 uL of 0.5 mg/ml of 3-[4,5-dimethylthiazol-2-y]2,5-diphenyltetrazoliumbromide solution was added to the cells. Following a 4-hour incubation at 37 C and 5% CO2 to allow formazan-crystal formation, the MTT solution was removed and blue formazan salt crystals were solubilized using 500uL anhydrous isopropanol with shaking for 20 minutes. Absorbance was read at 570 and 650nm using a Packard Fusion microplate reader. Background correction of absorbance units was used to determine percent change relative to controls. […]
SMILES,outcome,AC50
CCOCCOC(C)=O,inactive,
CC1=C2C[C@H]3[C@@H](CC=C4C[C@@H](O)CC[C@@]43C)[C@@H]2CC[C@]12O[C@@H]1C[C@H](C)CN[C@H]1[C@H]2C,inactive,
ClC1=C(Cl)[C@]2(Cl)[C@@H]3[C@H]4C[C@H]([C@@H]5O[C@H]45)[C@@H]3[C@@]1(Cl)C2(Cl)Cl,inactive,
Cc1ccc(O)c(C)c1,inactive,
CCSC(=O)N(CC)C1CCCCC1,inactive,
CCCCCCOC(=O)c1ccccc1C(=O)OCCCCCC,inactive,
Cc1cc(O)ccc1Cl,inactive,
Clc1ccc(C(c2ccccc2Cl)C(Cl)(Cl)Cl)cc1 (stereo not drawn),inactive,
O=C(NC(=O)c1c(F)cccc1F)Nc1cc(Cl)c(OC(F)(F)C(F)F)c(Cl)c1,inactive,
Oc1ccc(Cl)cc1Cl,inactive,
Cc1cccc(C)c1N,inactive,
CC#Cc1cc(C)nc(Nc2ccccc2)n1,inactive,
Nc1ccc(-c2ccc(N)cc2)cc1,,2960 nM (active)
NS(=O)(=O)C(F)(F)C(F)(F)C(F)(F)C(F)(F)C(F)(F)C(F)(F)C(F)(F)C(F)(F)F,inactive,
C[C@]12CCC(=O)C=C1CC[C@@H]1[C@@H]2CC[C@@]2(C)[C@H]1CC[C@]2(C)O,inactive,
C=CC(N)=O,inactive,
CCC(=O)O[C@H]1CC[C@H]2[C@@H]3CCC4=CC(=O)CC[C@]4(C)[C@H]3CC[C@]12C,inactive,
c1cc2ccc3cccc4ccc(c1)c2c34,inactive,

# From PubChem BioAssay (EPA / NIEHS)
